Records with an inconclusive call do not appear. Activity calls are given as the source filed them. How the source made its calls: active means hit-call score of the fitted dose curve at least 0.9, where 1 is the maximum; inconclusive means response in the unintended direction; inactive means score below 0.9.
How the values were obtained:
[1] = biological target: human Retinoid X Receptor beta (RXRb), RXRB (gene 6257) (UniProt P28702); test: ATG_RXRb_TRANS: Attagene TRANS-FACTORIAL HepG2 Assay for human Retinoid X Receptor beta (RXRb) (AID 2283013)
Sequence of human Retinoid X Receptor beta (RXRb), RXRB (gene 6257) (P28702 whole entry, looked up): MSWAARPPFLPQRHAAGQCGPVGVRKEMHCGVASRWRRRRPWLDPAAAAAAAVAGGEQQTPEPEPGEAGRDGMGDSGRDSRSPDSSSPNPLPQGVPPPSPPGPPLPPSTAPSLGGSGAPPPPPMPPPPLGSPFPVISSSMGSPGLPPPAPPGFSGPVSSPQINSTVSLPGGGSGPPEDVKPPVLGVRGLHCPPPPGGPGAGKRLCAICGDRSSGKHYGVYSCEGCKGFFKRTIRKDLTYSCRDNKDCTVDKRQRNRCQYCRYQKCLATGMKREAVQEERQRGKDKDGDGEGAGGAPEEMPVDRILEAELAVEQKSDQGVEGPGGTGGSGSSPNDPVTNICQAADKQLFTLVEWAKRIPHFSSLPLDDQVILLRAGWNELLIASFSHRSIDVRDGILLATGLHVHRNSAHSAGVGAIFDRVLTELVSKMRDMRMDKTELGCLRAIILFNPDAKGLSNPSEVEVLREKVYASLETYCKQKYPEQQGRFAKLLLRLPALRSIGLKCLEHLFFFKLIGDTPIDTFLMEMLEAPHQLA
In short: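 Multiplexed TRANS reporter assay in HepG2; 24 h dosing; reporter mRNA by RT-PCR/CE fluorescence; gain-of-signal relative to DMSO.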

[2] = biological target: human Vitamin D Receptor (VDR), VDR (gene 7421) (UniProt P11473); test: ATG_VDR_TRANS: Attagene TRANS-FACTORIAL HepG2 Assay for human Vitamin D Receptor (VDR) (AID 2283022)
Sequence of human Vitamin D Receptor (VDR), VDR (gene 7421) (P11473 whole entry, looked up, the tested form may be a part): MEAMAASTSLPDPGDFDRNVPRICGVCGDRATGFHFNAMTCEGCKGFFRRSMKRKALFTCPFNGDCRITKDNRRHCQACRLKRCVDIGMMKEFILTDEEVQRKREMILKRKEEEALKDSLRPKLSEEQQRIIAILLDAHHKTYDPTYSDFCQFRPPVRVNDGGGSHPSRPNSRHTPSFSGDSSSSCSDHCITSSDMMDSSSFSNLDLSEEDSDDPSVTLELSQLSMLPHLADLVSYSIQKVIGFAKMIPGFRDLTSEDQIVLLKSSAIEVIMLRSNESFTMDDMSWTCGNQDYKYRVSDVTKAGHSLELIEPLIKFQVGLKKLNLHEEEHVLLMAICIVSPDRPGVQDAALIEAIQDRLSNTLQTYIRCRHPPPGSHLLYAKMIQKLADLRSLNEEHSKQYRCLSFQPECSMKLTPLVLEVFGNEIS
In short: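 RT-PCR/capillary electrophoresis read-out of reporter mRNA induction in transiently transfected HepG2; 24 h dosing; chimeric NR-Gal4 (TRANS format); gain-of-signal fit against DMSO baseline.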

Row | Compound | outcome [1] | outcome [2]
1 | Cc1ccc2c(c1)C(=O)c1ccccc1C2=O | inactive | inactive
2 | O=c1c2ccccc2nnn1CCl | inactive | inactive
3 | CC(C)(C)c1ccc(N)cc1 | inactive | inactive
